{
  "source": "PubChem BioAssay AID977608",
  "origin": "cited, not measured here",
  "assay": "literature IC50 values for PDB complexes, PDB-derived complexes (AID 977608)",
  "settings": "PDB protein-ligand complexes",
  "note": "Out of some 4,300 compounds screened, about 4,300 (100%) were called active. Cut-off not given; nearly all actives show IC50 up to about 1400 µM. So high a share suggests a set chosen from earlier hits. Some of the results follow. Where a SMILES comes first, the peptide text is derived from it. Square brackets hold non-standard residues; d marks the D form. Peptide text beside a SMILES is read from it. * marks the point of attachment. Orn(CH(NH2)2) = NC(N)NCCC[C@H](N)C(=O)O; Dap = NC[C@H](N)C(=O)O; Propionyl = CCC(=O)*",
  "data": [
    {"molecule": "CCC(=O)NC[C@H](NC(=O)[C@@H](NC(=O)[C@@H]1CCCN1C(=O)[C@H](CCCNC(N)N)NC(=O)[C@H](CC(C)C)NC(=O)[C@@H](N)CCCCN)C(C)C)C(=O)N[C@@H](CCSC)C(=O)N[C@H](C(=O)N[C@@H](CCCNC(N)N)C(=O)N1CCC[C@H]1C(=O)N[C@@H](Cc1c[nH]c2ccccc12)C(=O)N[C@H](C(=O)N[C@@H](CCCNC(N)N)C(=O)O)C(C)C)C(C)C", "note": "(H-KL[Orn(CH(NH2)2)]PV[Dap](Propionyl)MV[Orn(CH(NH2)2)]PWV[Orn(CH(NH2)2)]-OH)", "values": [
      {"measurement": "IC50", "setting": "protein: E3 ubiquitin-protein ligase SIAH1 (T156C mutation), PDB entry 4i7c", "value": "0.006 µM (active)"}
    ]},
    {"molecule": "CSCC[C@H](NC(=O)[C@@H]1CCCN1C(=O)CNC(=O)[C@H](CO[P+](O)(O)O)NC(=O)[C@H](Cc1ccc(O)cc1)NC(=O)[C@@H](NC(=O)[C@@H](N)CCCNC(N)N)[C@@H](C)O)C(=O)N[C@@H](CC(N)=O)C(=O)N[C@@H](CCCCN)C(=O)N[C@H](C(=O)O)C(C)C", "values": [
      {"measurement": "IC50", "setting": "protein: HLA class I histocompatibility antigen, PDB entry 3bh9", "value": "0.117 µM (active)"}
    ]},
    {"molecule": "CC(C)C[C@H](NC(=O)[C@H](CC(C)C)NC(=O)[C@H](CC(C)C)NC(=O)[C@H](CCCCN)NC(=O)[C@H](CCCCN)NC(=O)[C@H](CC(C)C)NC(=O)[C@H](CC(C)C)NC(=O)[C@H](CO)NC(=O)[C@@H]1CCCN1)C(=O)N[C@@H](C)C(=O)N1CCC[C@H]1C(=O)N[C@@H](C)C=O", "note": "(H-PSLLKKLLLAPA-aldehyde)", "values": [
      {"measurement": "IC50", "setting": "protein: PPARgama, PDB entry 3cs8", "value": "1.7 µM (active)"}
    ]},
    {"molecule": "CC(C)C[C@H](NC(=O)[C@@H](O)CC(=O)O)C(=O)NCCCCNC(N)N", "values": [
      {"measurement": "IC50", "setting": "protein: Streptopain, PDB entry 4d8e", "value": "0.098 µM (active)"}
    ]},
    {"molecule": "CCC(CC)[C@H](NC(C)=O)[C@@H]1[C@H](O)[C@@H](C(=O)O)C[C@H]1NC(N)N", "values": [
      {"measurement": "IC50", "setting": "protein: Neuraminidase, PDB entry 4mwv", "value": "0.0004 µM (active)"},
      {"measurement": "IC50", "setting": "protein: Neuraminidase, PDB entry 4mx0", "value": "0.185 µM (active)"}
    ]},
    {"molecule": "CC(C)Oc1ccc(-c2ccnc(NC([P+](O)(O)O)[P+](O)(O)O)c2)cc1", "values": [
      {"measurement": "IC50", "setting": "protein: human farnesyl pyrophosphate synthase (FPPS), PDB entry 4h5c", "value": "0.028 µM (active)"}
    ]},
    {"molecule": "C[C@H](CC(=O)O)C1NN(C)C2N=C(N)NC(=O)C2C1O", "note": "(stereo not given in full)", "values": [
      {"measurement": "IC50", "setting": "protein: Dihydropteroate Synthase, PDB entry 4d9p", "value": "145 µM (active)"}
    ]},
    {"molecule": "COc1ccc(C(=O)CCC(=O)O)c(O)c1", "values": [
      {"measurement": "IC50", "setting": "protein: Orotidine 5'-phosphate decarboxylase, PDB entry 3vi2", "value": "170 µM (active)"}
    ]},
    {"molecule": "CN1CCN(c2ccc(-c3ccncc3-c3cc(F)c(O)c(F)c3)cc2)CC1", "values": [
      {"measurement": "IC50", "setting": "protein: Ribosomal protein S6 kinase alpha-3 RSK2, PDB entry 4nus", "value": "0.005 µM (active)"}
    ]},
    {"molecule": "CCCn1cnc2c1c(=O)n(CCCCC(C)=O)c(=O)n2C", "values": [
      {"measurement": "IC50", "setting": "protein: Chitinase A(W275G mutant), PDB entry 3as2", "value": "360 µM (active)"}
    ]},
    {"molecule": "CC[C@H](C)[C@H](NC(C)=O)C(=O)N[C@@H](Cc1ccc(O)cc1)C(=O)N[C@@H](Cc1ccc(O)cc1)[P+](O)(O)O", "values": [
      {"measurement": "IC50", "setting": "protein: Human testis angiotensin converting enzyme, PDB entry 4bzr", "value": "0.025 µM (active)"}
    ]},
    {"molecule": "O=C(NCc1cccc(O)c1)Nc1nc(-c2ccncc2)cs1", "values": [
      {"measurement": "IC50", "setting": "protein: Rho-associated protein kinase 1, PDB entry 3twj", "value": "0.0145 µM (active)"}
    ]},
    {"molecule": "CC(C)OCC[N+]1=C2NC(=[N+]3CCOCC3)CC(=O)N2CC[C@H]1C(F)(F)F", "values": [
      {"measurement": "IC50", "setting": "protein: PHOSPHATIDYLINOSITOL 3-KINASE CATALYTIC SUBUNIT TYPE 3 Vsp34, PDB entry 4uwg", "value": "0.007 µM (active)"}
    ]},
    {"molecule": "C[C@@H]1COC[C@@H](C)[N+]1=C1CC(=O)N2CC[C@@H](C(F)(F)F)[N+](Cc3ccc(Cl)s3)=C2N1", "values": [
      {"measurement": "IC50", "setting": "protein: PHOSPHATIDYLINOSITOL 3-KINASE CATALYTIC SUBUNIT TYPE 3 Vsp34, PDB entry 4uwk", "value": "0.001 µM (active)"}
    ]},
    {"molecule": "O/N=C/c1ccc(O)cc1", "values": [
      {"measurement": "IC50", "setting": "protein: Macrophage Migration Inhibitory Factor (MIF), PDB entry 2ooz", "value": "7 µM (active)"}
    ]},
    {"molecule": "CC(C)[C@H]1[C@H](C(=O)N2CCC[C@H]2C(=O)N(C)C)SC2=N[C@@](C)(c3ccc(Cl)cc3)[C@@H](c3ccc(Cl)cc3)N21", "values": [
      {"measurement": "IC50", "setting": "protein: E3 ubiquitin-protein ligase Mdm2, PDB entry 3vzv", "value": "0.0092 µM (active)"}
    ]},
    {"molecule": "CC(C)C[C@H](N[P+](O)(O)O[C@@H]1O[C@@H](C)[C@H](O)[C@@H](O)[C@H]1O)C(=O)N[C@@H](Cc1c[nH]c2ccccc12)C(=O)O", "values": [
      {"measurement": "IC50", "setting": "protein: human neutral endopeptidase (Neprilysin), PDB entry 1dmt", "value": "0.002 µM (active)"}
    ]},
    {"molecule": "O=C1N=C(c2ccccc2)C=CC1O", "note": "(stereo not given)", "values": [
      {"measurement": "IC50", "setting": "protein: Polymerase PA, PDB entry 4m5o", "value": "0.38 µM (active)"}
    ]},
    {"molecule": "Nc1csc2nccnc12", "values": [
      {"measurement": "IC50", "setting": "protein: Dengue virus 3 non-structural protein 5, PDB entry 4ctk", "value": "10000 µM (active)"}
    ]},
    {"molecule": "O[C@@H]1[C@@H](CO[P+](O)(O)O)O[C@](O)(CO[P+](O)(O)O)[C@H]1O", "values": [
      {"measurement": "IC50", "setting": "PDB entry 4fxf", "value": "6.5 µM (active)"}
    ]},
    {"molecule": "CCN1CCN(C(=O)N[C@@H](C(=O)N[C@H](C(=O)O)[C@H]2N[C@@H](C(=O)O)C(C)(C)S2)c2ccccc2)C(=O)C1=O", "values": [
      {"measurement": "IC50", "setting": "protein: Penicillin-binding protein 3, PDB entry 4kqq", "value": "126 µM (active)"},
      {"measurement": "IC50", "setting": "protein: Penicillin-binding protein 3, PDB entry 4kqr", "value": "126 µM (active)"}
    ]},
    {"molecule": "CCN1CCN(C(=O)N[C@@H](C(=O)N[C@H](C=O)[C@@H]2N[C@@H](C(=O)O)C(C)(C)S2)c2ccccc2)C(=O)C1=O", "values": [
      {"measurement": "IC50", "setting": "protein: Penicillin-binding protein 3, PDB entry 4kqo", "value": "0.166 µM (active)"}
    ]},
    {"molecule": "CC(=O)Nc1cc(Oc2ccc3c(ccn3C(=O)Nc3ccc(CN4CCN(C)CC4)c(C(F)(F)F)c3)c2)ncn1", "values": [
      {"measurement": "IC50", "setting": "protein: Tyrosine-protein kinase JAK2, PDB entry 3ugc", "value": "0.947 µM (active)"}
    ]},
    {"molecule": "N#C[C@@H](Cc1cccc(C(=O)c2c[nH]c3ncccc23)c1)C(N)=O", "values": [
      {"measurement": "IC50", "setting": "protein: Ribosomal protein S6 kinase alpha-3, PDB entry 4jg7", "value": "0.12 µM (active)"}
    ]},
    {"molecule": "O=C(N[C@H]1CCCCCCC[C@@H]2C[C@@]2(C(=O)NS(=O)(=O)C2CC2)NC(=O)[C@@H]2C[C@@H](OC(=O)N3CCc4ccccc4C3)CN2C1=O)OC1CCCC1", "values": [
      {"measurement": "IC50", "setting": "protein: Serine protease NS3, PDB entry 4ktc", "value": "0.001 µM (active)"}
    ]},
    {"molecule": "CCCCC[C@H](CC(=O)NO)C(=O)N[C@H](C(=O)N1CCC[C@H]1C(=O)O)C(C)C", "values": [
      {"measurement": "IC50", "setting": "protein: Peptide Deformylase from Staphylococcus aureus, PDB entry 1q1y", "value": "0.02 µM (active)"}
    ]},
    {"molecule": "H-GSDARFLRGYHLYA-OH", "values": [
      {"measurement": "IC50", "setting": "protein: HLA class II histocompatibility antigen, DR alpha chain, PDB entry 4ov5", "value": "0.0369 µM (active)"}
    ]},
    {"molecule": "H-FLNKDLEVDGHFVTM-OH", "values": [
      {"measurement": "IC50", "setting": "protein: HLA class I histocompatibility antigen, A-2 alpha chain HLA-A*0201, PDB entry 4u6y", "value": "0.083 µM (active)"}
    ]},
    {"molecule": "H-MHRVSAALEEANKVFL-OH", "values": [
      {"measurement": "IC50", "setting": "protein: Maltose ABC transporter periplasmic protein, Nuclear receptor subfamily 0 group B member 2 chimeric construct MBP-SHP, PDB entry 4nuf", "value": "5 µM (active)"}
    ]},
    {"molecule": "O=C(Nc1ccccc1N1CCNCC1)c1csc(-n2ncc3ccccc32)n1", "values": [
      {"measurement": "IC50", "setting": "protein: Serine/threonine-protein kinase Chk1, PDB entry 4hyi", "value": "0.003 µM (active)"}
    ]},
    {"molecule": "CN1C(=O)N[C@H](Cc2c[nH]c3c(Cl)cccc23)C1=O", "values": [
      {"measurement": "IC50", "setting": "protein: Receptor-interacting serine/threonine-protein kinase 1 (C34A, C127A, C233A, C240A mutation), PDB entry 4ith", "value": "0.317 µM (active)"}
    ]},
    {"molecule": "CCN(CC)CCOc1cccc2oc3c4c(O)c5c(=O)c(C)c6c(c5c3nc12)C(=O)[C@@](C)(OCC[C@H](OC)[C@@H](C)[C@@H](OC(C)=O)[C@H](C)[C@H](O)[C@H](C)[C@@H](O)[C@@H](C)CCC[C@@H](C)C(=O)N4)O6", "values": [
      {"measurement": "IC50", "setting": "protein: DNA-directed RNA polymerase subunit alpha, PDB entry 4kn4", "value": "0.057 µM (active)"}
    ]},
    {"molecule": "CO[C@H]1CCO[C@@]2(C)Oc3c(C)c(=O)c4c(O)c(c5oc6cccc(OCCCCN7CCN(CCn8ccnc8)CC7)c6nc5c4c3C2=O)NC(=O)[C@H](C)CCC[C@H](C)[C@H](O)[C@@H](C)[C@@H](O)[C@@H](C)[C@H](OC(C)=O)[C@@H]1C", "values": [
      {"measurement": "IC50", "setting": "protein: DNA-directed RNA polymerase subunit alpha, PDB entry 4kn7", "value": "0.024 µM (active)"}
    ]}
  ]
}
